The source of these data is PubChem BioAssay.

The source made the active and inactive calls. Unless noted, how the calls were made is not given here.

Assay [1] in a line: RPL19A-GFP modulators, yeast TOR pathway, confirmation, cell-based, S. cerevisiae, flow cytometry, cherry picks, mother/daughter gates (AID 2270;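 active means GFP response below 50% of the DMSO control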). The following applies: S. cerevisiae RPL19A-GFP strain, 3 h, at 10 µM, stronger effect = lower value, 100 = same GFP as DMSO wells. Background: Flow cytometry measures light scatter and fluorescence of single cells or particles in a stream.
The nature of assay [2]: LAP4-GFP expression modulators in yeast, confirmation, cell-based, cherry picks, flow cytometry, mother/daughter gates (AID 2271;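 active means GFP response above 150% of the DMSO control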;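 further: ratio of sample to DMSO plate mean so 100% equals DMSO level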). The following applies: S. cerevisiae LAP4-GFP strain, 3 h, at 10 µM, stronger effect = higher value.
Assay [3] in a line: modulators of CIT2-GFP expression in yeast, confirmation, S. cerevisiae, GFP fusion, cherry picks, mother/daughter gates (AID 2274;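 active means GFP response above 150% of the DMSO level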). Conditions: S. cerevisiae CIT2-GFP strain, flow cytometry, 3 h, at 10 µM, stronger effect = higher value.
The test system of assay [4] is Botulinum neurotoxin type F light chain protease (Clostridium botulinum). The assay can be described thus: Botulinum neurotoxin type F light chain protease inhibition, multiplex microsphere flow cytometry, validation set (AID 588459). The following applies: multiplex microsphere protease substrate cleavage assay, at 10 µM, stronger effect = higher value.
The target of assay [5] is Botulinum neurotoxin type A (Clostridium botulinum) (UniProt P0DPI0). The assay can be described thus: BoNT/A light chain protease inhibitors, biochemical, multiplex microsphere flow cytometry, validation set (AID 588460). Conditions: at 10 µM, stronger effect = higher value.
Chain of Botulinum neurotoxin type A (Clostridium botulinum) (P0DPI0 whole entry, looked up): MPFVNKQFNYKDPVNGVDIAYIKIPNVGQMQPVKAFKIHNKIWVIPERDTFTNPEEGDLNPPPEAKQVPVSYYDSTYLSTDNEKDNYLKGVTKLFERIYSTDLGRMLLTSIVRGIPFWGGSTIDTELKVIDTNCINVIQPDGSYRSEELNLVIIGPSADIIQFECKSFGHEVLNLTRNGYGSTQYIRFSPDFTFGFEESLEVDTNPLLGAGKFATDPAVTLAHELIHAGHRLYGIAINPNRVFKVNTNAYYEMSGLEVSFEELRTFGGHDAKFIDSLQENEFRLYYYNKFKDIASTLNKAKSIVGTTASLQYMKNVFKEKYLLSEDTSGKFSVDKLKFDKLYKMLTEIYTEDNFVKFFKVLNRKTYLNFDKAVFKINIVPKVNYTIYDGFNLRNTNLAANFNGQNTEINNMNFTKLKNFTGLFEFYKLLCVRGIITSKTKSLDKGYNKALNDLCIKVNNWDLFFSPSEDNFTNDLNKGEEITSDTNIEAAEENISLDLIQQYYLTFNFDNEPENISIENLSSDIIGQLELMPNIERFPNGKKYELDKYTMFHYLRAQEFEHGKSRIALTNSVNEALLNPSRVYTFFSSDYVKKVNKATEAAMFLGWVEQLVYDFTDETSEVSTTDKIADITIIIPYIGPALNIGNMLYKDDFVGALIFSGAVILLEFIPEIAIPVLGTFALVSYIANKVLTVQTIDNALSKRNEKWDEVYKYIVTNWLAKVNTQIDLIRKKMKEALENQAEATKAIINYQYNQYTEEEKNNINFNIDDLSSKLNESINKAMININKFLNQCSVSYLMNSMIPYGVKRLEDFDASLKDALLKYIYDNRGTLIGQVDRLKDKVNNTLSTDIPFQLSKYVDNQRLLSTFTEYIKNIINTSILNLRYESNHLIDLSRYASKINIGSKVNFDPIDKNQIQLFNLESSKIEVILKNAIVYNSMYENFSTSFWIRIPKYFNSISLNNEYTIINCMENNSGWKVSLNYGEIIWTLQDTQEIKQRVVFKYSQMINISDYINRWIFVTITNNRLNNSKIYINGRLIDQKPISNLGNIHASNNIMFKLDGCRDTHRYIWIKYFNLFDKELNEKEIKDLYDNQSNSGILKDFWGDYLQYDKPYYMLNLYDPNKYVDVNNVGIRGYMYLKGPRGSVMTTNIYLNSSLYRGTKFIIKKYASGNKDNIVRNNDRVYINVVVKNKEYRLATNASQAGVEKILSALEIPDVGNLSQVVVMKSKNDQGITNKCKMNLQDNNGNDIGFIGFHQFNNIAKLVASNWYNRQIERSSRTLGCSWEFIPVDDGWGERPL
A short description of assay [6]: inhibitors of CD8+ T cell-vesicle binding, pilot screen, LFA-1/ICAM-1 modulator project, MLPCN validation set, flow cytometry (AID 2523;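 active means response below a set limit, under 55% cells CD8-positive and vesicle-bound, and CD8 cells' 90th-percentile brightness under 279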;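 on vesicle binding response: mean PE anti-B7-1 fluorescence of CD8+ cells relative to row control; 100% = QL9-loaded vesicles with DMSO vehicle in the same plate row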). Conditions: 2C mouse CD8+ T cells, at 7 µM, stronger effect = lower value; double positive events: measured here: CD8+/vesicle+ event percentage.
Assay [7] addresses Integrin beta-1 (Homo sapiens) + Integrin alpha-4 (Homo sapiens) (UniProt P13612+P05556). The assay can be described thus: inhibition of HUTS-21 binding to VLA-4, pilot screen, VLA-4 allosteric modulator project, U937 cells, HUTS-21 mAb, flow cytometry, validation set (AID 2674;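 active means inhibition above 50%, about 3 SD of the validation set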;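 further: antibody binding induced by the VLA-4 ligand LDV present at three times its Kd; 0% = LDV ligand with antibody and no compound and 100% = antibody without LDV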). The following applies: HUTS-21 LIBS mAb binding, at 6.7 µM, stronger effect = higher value.
A short description of assay [8]: superoxide lowering in aged yeast cells, pilot screen, validation compound set (AID 2706;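 active means superoxide response below 65% of plate, a cut near 3 SD across the whole screen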;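 further: yeast exposed to compound for one week at 30 degrees C before staining; 100% = mean of all compound wells on the same plate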). Conditions: S. cerevisiae aging, superoxide DHE fluorescence; at 10 µM; stronger effect = lower value.
The target of assay [9] is Beta-adrenergic receptor kinase 1 (Homo sapiens) (UniProt P25098). Nature of the assay: GRK2 binders displacing RNA aptamer, biochemical, validation, human GRK2, bead flow cytometry (AID 488806;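 active means aptamer binding inhibition above 30%, about 3 SD of noise from non-fluorescent compounds; inactive means inhibition at or below 30%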). Conditions: bead-bound GRK2, FAM-aptamer displacement, at 10 µM, stronger effect = higher value.
In assay [10] the target is Beta-2 adrenergic receptor (Homo sapiens) (UniProt P07550). The assay can be described thus: beta2AR agonists driving receptor internalization, pilot screen, cell-based, FAP fluorogen, flow cytometry, validation set (AID 504459;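 active means percent response above 42, roughly 3 SD of non-fluorescent test compounds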;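 further: agonist-driven loss of surface beta2AR via internalization measured by FAP dye flow cytometry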). The following applies: Am2.2-beta2AR cells, FAP surface receptor flow cytometry; at 10 µM; stronger effect = higher value.
Assay [11] addresses AP-2 complex subunit beta (Homo sapiens) (UniProt P63010). Nature of the assay: inhibitors of arrestin peptide binding to AP2, pilot screen, biochemical, validation set, GST-AP2 beads, flow cytometry (AID 504541;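 active means inhibition above 54%, about 3 SD of non-fluorescent compounds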;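 further: AP2 carries R879A mutation and is captured from E. coli lysate; bead-bound FITC arrestin peptide fluorescence measuring arrestin peptide binding to AP2; 0% = DMSO wells and 100% = excess unlabeled arrestin peptide control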). Conditions: FITC arrestin peptide, at 10 µM, stronger effect = higher value.
A short description of assay [12]: yeast V-ATPase proton transport modulators, S. cerevisiae, pHLuorin, HTS validation (AID 504600; in the data active means response above about 15%;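 further: plate controls were DMSO for no effect and reference compound for full effect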). The following applies: S. cerevisiae pHLuorin cytosolic pH, at 10 µM, stronger effect = higher value.
Assay [13] concerns anti-desmoglein-3 scFv antibody binding to human DSG3. Nature of the assay: inhibitors of anti-DSG3 scFv binding to DSG3, pilot screen, biochemical, validation compound set, bead-based, flow cytometry (AID 588368;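 active means binding below the plate cutoff, the plate median minus 3 SD, with a reading above zero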;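 further: signal is the median channel fluorescence of bead-bound GFP antibody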). The following applies: Protein G beads, DSG3-Fc, scFv-GFP binding, at 10 µM, stronger effect = lower value.
Assay [14] has as its target Lethal factor (Bacillus anthracis) (UniProt P15917). Nature of the assay: Lethal factor protease inhibitors, Bacillus anthracis, multiplex microsphere cleavage assay, validation set (AID 588461). The following applies: flow cytometry, at 10 µM, stronger effect = higher value.
Assay [15] is described as follows: inhibitors of fungal efflux pumps CDR1, CDR2, MDR1, pilot screen, validation compound set, multiplex, phenotypic (AID 588506;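 active means efflux inhibition above 0.42, the validation set average plus 4 SD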;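 further: Nile Red retained in cells so higher fluorescence means more efflux inhibition; 0 = negative control wells and 1 = enniatin B 25 µM full block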). The following applies: S. cerevisiae pump-expressing triplex, Nile Red efflux flow cytometry; at 10 µM; stronger effect = higher value.
For assay [16], the target named is ATP-binding cassette sub-family B member 6 (Homo sapiens) (UniProt Q9NP58). The assay can be described thus: ABCB6 transporter inhibitors, pilot screen, K562-ABCB6 cells, flow cytometry, validation set (AID 588550;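 active means inhibition above the screen-wide mean plus 3 SD, about 51%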;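 further: 0% = DMSO wells and 100% = benzethonium chloride 70 µM positive control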). The following applies: K562-ABCB6 porphyrin accumulation, 1 h, at 10 µM, stronger effect = higher value.
Chain of ATP-binding cassette sub-family B member 6 (Homo sapiens) (Q9NP58 whole entry, looked up): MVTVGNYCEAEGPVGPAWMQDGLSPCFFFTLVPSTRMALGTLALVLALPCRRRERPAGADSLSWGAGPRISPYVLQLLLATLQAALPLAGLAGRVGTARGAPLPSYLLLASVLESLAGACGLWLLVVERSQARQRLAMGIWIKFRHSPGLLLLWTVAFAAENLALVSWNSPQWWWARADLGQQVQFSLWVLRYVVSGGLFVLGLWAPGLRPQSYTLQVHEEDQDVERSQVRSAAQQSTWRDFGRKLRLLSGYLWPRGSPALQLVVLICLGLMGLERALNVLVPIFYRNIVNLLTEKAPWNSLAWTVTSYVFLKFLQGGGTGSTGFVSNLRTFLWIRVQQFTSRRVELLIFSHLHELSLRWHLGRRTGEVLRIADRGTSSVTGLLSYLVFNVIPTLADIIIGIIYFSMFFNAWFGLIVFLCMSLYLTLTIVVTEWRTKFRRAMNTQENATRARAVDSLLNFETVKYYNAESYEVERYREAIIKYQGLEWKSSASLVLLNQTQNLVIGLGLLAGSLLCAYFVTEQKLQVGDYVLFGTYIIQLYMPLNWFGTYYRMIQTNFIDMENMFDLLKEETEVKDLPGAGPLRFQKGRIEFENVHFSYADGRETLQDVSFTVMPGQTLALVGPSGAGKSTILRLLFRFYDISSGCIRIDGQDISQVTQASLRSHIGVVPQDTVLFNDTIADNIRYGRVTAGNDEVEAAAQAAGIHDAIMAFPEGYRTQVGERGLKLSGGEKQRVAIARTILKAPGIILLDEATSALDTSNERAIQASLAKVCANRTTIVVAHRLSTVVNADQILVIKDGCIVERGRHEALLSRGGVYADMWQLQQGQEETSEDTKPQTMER
Assay [17] in a line: promoters of myeloid differentiation in arrested cells, primary screen, cell-based, GFP/MAC1 double positive, flow cytometry, validation set (AID 588685;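 active means differentiation response of at least 50%, scaled between solvent and reference control, from cells with both markers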;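 further: compound exposure lasts four days before antibody staining and flow analysis; 0% = DMSO wells and 100% = 5 µM fulvestrant positive control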). The following applies: ER-HoxA9 marrow cells, stronger effect = higher value.
[18] abbreviates: measured here: daughter cell gate.
The mark [19] stands for this setting: measured here: mother cell gate.
Where [20] appears, read: measured here: daughter cell gate response.
Where [21] appears, read: measured here: mother cell gate response.

Chain of Integrin beta-1 (Homo sapiens) + Integrin alpha-4 (Homo sapiens) (P05556 whole entry, looked up): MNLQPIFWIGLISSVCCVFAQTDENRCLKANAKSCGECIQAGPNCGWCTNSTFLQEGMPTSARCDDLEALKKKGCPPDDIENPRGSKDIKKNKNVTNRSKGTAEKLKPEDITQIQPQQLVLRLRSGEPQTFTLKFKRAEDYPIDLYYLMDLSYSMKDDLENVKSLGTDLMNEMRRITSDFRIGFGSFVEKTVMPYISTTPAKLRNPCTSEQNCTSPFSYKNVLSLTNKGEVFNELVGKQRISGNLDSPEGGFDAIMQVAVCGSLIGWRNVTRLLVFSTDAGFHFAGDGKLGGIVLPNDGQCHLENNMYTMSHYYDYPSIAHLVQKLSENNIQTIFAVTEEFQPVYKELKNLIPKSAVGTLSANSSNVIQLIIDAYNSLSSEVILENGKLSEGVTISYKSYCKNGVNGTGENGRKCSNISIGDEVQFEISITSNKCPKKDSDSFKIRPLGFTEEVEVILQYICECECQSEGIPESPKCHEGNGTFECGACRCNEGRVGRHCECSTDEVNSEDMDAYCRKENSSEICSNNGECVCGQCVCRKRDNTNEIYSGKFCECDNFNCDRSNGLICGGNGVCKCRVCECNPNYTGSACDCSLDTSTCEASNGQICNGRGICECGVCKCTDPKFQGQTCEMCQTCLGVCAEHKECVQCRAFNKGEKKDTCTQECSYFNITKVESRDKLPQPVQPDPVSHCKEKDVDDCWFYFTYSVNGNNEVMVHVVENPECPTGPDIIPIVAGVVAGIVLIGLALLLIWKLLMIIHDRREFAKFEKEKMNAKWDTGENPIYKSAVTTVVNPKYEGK
Chain of Integrin beta-1 (Homo sapiens) + Integrin alpha-4 (Homo sapiens) (P13612 whole entry, looked up): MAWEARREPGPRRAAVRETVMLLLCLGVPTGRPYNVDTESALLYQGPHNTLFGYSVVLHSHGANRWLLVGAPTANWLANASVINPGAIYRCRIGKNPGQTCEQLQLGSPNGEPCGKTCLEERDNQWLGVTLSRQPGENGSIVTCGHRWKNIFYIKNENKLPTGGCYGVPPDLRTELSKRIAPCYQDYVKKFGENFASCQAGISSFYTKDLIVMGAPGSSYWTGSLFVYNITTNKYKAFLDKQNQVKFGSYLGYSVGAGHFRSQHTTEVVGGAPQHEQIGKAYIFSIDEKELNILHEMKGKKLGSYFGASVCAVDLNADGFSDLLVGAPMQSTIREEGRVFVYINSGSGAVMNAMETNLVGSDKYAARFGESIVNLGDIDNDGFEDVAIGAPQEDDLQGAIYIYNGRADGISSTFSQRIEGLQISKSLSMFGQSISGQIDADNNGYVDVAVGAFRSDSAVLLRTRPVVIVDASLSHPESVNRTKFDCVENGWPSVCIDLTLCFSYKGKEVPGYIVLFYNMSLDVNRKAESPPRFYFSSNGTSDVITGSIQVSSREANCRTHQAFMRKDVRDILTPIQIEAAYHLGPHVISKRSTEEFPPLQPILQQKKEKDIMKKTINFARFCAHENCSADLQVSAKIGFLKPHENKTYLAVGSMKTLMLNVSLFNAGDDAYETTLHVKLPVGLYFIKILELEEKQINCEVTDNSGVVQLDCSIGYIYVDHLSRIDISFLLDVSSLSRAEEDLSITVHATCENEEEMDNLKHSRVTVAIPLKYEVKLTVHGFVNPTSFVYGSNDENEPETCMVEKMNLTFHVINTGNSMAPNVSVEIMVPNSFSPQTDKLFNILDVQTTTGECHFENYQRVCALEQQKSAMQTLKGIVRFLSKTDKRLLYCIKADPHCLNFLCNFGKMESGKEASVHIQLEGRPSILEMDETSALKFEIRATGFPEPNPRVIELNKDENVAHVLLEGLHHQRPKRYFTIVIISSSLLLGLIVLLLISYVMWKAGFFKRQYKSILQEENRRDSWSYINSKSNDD
Chain of Lethal factor (Bacillus anthracis) (P15917 whole entry, looked up): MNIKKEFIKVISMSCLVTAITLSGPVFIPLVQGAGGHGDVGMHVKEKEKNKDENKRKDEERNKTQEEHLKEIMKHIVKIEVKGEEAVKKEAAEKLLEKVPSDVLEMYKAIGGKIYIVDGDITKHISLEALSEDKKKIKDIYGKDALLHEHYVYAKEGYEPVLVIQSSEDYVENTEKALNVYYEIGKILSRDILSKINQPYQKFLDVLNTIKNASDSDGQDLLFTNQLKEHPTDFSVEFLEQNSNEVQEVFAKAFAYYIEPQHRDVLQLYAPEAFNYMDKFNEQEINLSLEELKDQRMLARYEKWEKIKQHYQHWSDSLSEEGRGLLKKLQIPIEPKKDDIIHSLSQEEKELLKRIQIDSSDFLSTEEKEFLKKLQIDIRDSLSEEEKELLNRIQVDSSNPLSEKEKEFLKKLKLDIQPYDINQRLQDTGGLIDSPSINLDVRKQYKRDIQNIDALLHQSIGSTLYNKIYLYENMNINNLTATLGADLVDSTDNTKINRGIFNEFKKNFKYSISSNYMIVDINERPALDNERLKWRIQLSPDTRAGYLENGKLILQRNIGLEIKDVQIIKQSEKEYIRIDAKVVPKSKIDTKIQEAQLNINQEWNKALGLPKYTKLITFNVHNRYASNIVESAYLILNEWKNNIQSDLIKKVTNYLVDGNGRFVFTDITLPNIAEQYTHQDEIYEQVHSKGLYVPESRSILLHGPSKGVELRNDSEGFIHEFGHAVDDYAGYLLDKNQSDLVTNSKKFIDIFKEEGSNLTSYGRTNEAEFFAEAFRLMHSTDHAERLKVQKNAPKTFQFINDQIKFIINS

Consider `Cc1cc(C=C2C(=O)N(C)C(=S)N(C)C2=O)c(C)n1-c1ccncc1`, for which the GFP response vs DMSO in [1] was 92.8% (inactive); in assay [1] (setting [18]), 91.1%; in [1] (setting [19]) it was 88.6%. Further, the figures for the GFP response relative to DMSO in [2], in [2] (setting [20]) and in assay [2] (setting [21]) were 114% (inactive), 108% and 117%, respectively. Besides, the GFP response, % of DMSO in assay [3] is 69.1% (inactive); in [3] (setting [18]) it was 70.3%; in assay [3] (setting [19]) it was 64.4%.

Turning to `O=C(O)c1[nH]c(=O)[nH]c(=O)c1F`, the GFP response vs DMSO is 96.9% (inactive) in [1], 97.6% in assay [1] (setting [18]) and 95.6% in [1] (setting [19]). Also, the figures for the GFP response relative to DMSO in assay [2], in [2] (setting [20]) and in assay [2] (setting [21]) were 100% (inactive), 97.5% and 100%, respectively. Further, the results for the GFP response, % of DMSO in [3], in assay [3] (setting [18]) and in [3] (setting [19]) were 100% (inactive), 99.3% and 100%, respectively.

Consider `CN1C(=O)NC(=O)/C(=C\C=C\c2ccccc2[N+](=O)[O-])C1=O`, for which the figures for the GFP response vs DMSO in [1], in [1] (setting [18]) and in assay [1] (setting [19]) were 102% (inactive), 90.4% and 93.5%, respectively. The GFP response relative to DMSO was 107% (inactive) in [2], 103% in [2] (setting [20]) and 112% in assay [2] (setting [21]). Moreover, the GFP response, % of DMSO in assay [3] was 84.7% (inactive); in assay [3] (setting [18]), 96.8%; in assay [3] (setting [19]), 70.8%.

On to `CCN1C(=O)NC(=O)/C(=C\c2cn(CC(=O)N3CCCC3)c3ccccc23)C1=O`, for which the GFP response vs DMSO in [1] was 97.3% (inactive); in [1] (setting [18]), 97.3%; in [1] (setting [19]) it was 96.9%. The GFP response relative to DMSO in assay [2] is 102% (inactive); in assay [2] (setting [20]) it was 102%; in [2] (setting [21]), 102%. Further, the GFP response, % of DMSO in [3] is 100% (inactive); in assay [3] (setting [18]), 101%; in assay [3] (setting [19]), 100%.

For `NC12CC3CC(CC(C3)C1)C2`, the inhibition (in general, the drop in the measured response relative to a control, in per cent) in assay [4] is -1.1% (inactive); in assay [5] it was -0.6% (inactive).

On to `c1cnc2c(c1)ccc1ncccc12`, for which the double positive events in [6] is 64.8%. The vesicle binding response in assay [6] is 165% (inactive). Further, the inhibition in [7] is 0.59% (inactive); in assay [11], -6.24% (inactive); in assay [4], -4.1% (inactive); in [5], -0.7% (inactive); in assay [14], -2.4% (inactive); in assay [16], 4% (inactive). The superoxide response (% of plate) in assay [8] was 83.3% (inactive). Moreover, the aptamer binding inhibition in assay [9] is 8% (inactive). Also, the response is -15% (inactive) in [10] and 21.4% (active) in [12]. For the same molecule, the binding (% of control) in [13] was 102% (inactive). Further, the efflux inhibition (fraction of control) in assay [15] was 0.08 (inactive). Besides, in [17], the differentiation response was -17.8% (inactive).

In the case of `NC(N)=NC(=O)c1nc(Cl)c(N)nc1N`, the inhibition in [4] is -3.3% (inactive); in assay [5] it was -0.3% (inactive).

`CC(CCc1ccccc1)NC(C)C(O)c1ccc(O)cc1` (stereo not drawn) registered a double positive events in [6] of 49%. Besides, the vesicle binding response in assay [6] was 166% (inactive). Further, the inhibition in assay [7] is -20.8% (inactive); in assay [11] it was 2.09% (inactive); in assay [4] it was -3.5% (inactive); in [5] it was -0.8% (inactive); in assay [14] it was -0.5% (inactive); in [16], 10% (inactive). Moreover, the superoxide response (% of plate) in assay [8] is 111% (inactive). For the same molecule, the aptamer binding inhibition in assay [9] is 1% (inactive). In [12], the response was 5.84% (inactive). For the same molecule, the binding (% of control) in assay [13] is 95.4% (inactive). The efflux inhibition (fraction of control) in assay [15] was -0.28 (inactive). For the same molecule, in assay [17], the differentiation response is -16.4% (inactive).

In turn, `COc1ccc2c3c([nH]c2c1)C(C)=NCC3` showed a double positive events in [6] of 57.1%. In assay [6], the vesicle binding response is 218% (inactive). Further, the inhibition was -16.1% (inactive) in assay [7]; 10.6% (inactive) in [11]; -22.6% (inactive) in assay [4]; -5.4% (inactive) in assay [5]; -104% (inactive) in assay [14]; -229% (inactive) in [16]. Besides, the superoxide response (% of plate) in [8] is 102% (inactive). Further, in assay [9], the aptamer binding inhibition is -10% (inactive). The response in [12] was -11.3% (inactive). Moreover, the binding (% of control) in assay [13] was 172% (inactive). Further, in assay [15], the efflux inhibition (fraction of control) was -0.24 (inactive). For the same molecule, the differentiation response in assay [17] is 20.8% (inactive).
